# Out of some 39,000 compounds screened, about 3,300 (8.5%) were called active. This is one part of a sample in which actives are shown more often than they occur.
# System: HepG2
# Experiment: cytotoxicity call (relative viability < 0.9)
# Settings: 10 µM
row,Compound,cytotoxicity call
1,C[C@H]1CN([C@@H](C)CO)C(=O)Cc2cc(NC(=O)Nc3ccc(F)cc3)ccc2O[C@@H]1CN(C)CC1CCCCC1,active
2,Cc1ccc(S(=O)(=O)N(C)C[C@@H]2Oc3c(NS(=O)(=O)c4cccs4)cccc3C(=O)N([C@@H](C)CO)C[C@H]2C)cc1,inactive
3,C[C@@H]1CN([C@@H](C)CO)C(=O)c2cc(NC(=O)Nc3ccc(F)cc3)ccc2O[C@@H]1CN(C)Cc1ccc(Cl)c(Cl)c1,active
4,C[C@@H]1CN([C@H](C)CO)C(=O)c2cc(NS(=O)(=O)c3cccs3)ccc2O[C@@H]1CN(C)Cc1ccc(-c2ccccc2)cc1,active
5,C[C@@H]1CCCCO[C@@H](CN(C)S(=O)(=O)c2ccc(Cl)cc2)[C@H](C)CN([C@H](C)CO)C(=O)c2cc(NS(=O)(=O)c3cccs3)ccc2O1,active
6,CC(C)NC(=O)Nc1ccc2c(c1)CC(=O)N([C@H](C)CO)C[C@H](C)[C@@H](CN(C)S(=O)(=O)c1ccc(Cl)cc1)O2,inactive
7,O=C(C1=C[C@@H](c2csc3ccccc23)C[C@@H](OCc2ccc(CO)cc2)O1)N1CCN(Cc2ccccc2)CC1,inactive
8,COc1ccc(NC(=O)N(C)C[C@@H]2OCCCC[C@@H](C)Oc3ccc(NC(=O)C4CCCCC4)cc3C(=O)N([C@H](C)CO)C[C@H]2C)cc1,inactive
9,CC(C)NC(=O)N(C)C[C@@H]1Oc2ccc(NS(=O)(=O)c3ccccc3)cc2C(=O)N([C@@H](C)CO)C[C@H]1C,inactive
10,Cn1cnc(CCNC(=O)C[C@@H]2CC[C@@H]3[C@H](COC[C@@H](O)CN3C(=O)Nc3ccc(C(F)(F)F)cc3)O2)c1,inactive
11,COc1ccc(S(=O)(=O)Nc2ccc3c(c2)C(=O)N([C@H](C)CO)C[C@@H](C)[C@H](CN(C)C(=O)Nc2ccc(C(F)(F)F)cc2)OCCCC[C@H](C)O3)cc1,inactive
12,C[C@@H]1CN([C@H](C)CO)C(=O)c2cc(NC(=O)Nc3ccc(C(F)(F)F)cc3)ccc2O[C@@H](C)CCCCO[C@H]1CN(C)S(=O)(=O)c1cccs1,inactive
13,COc1ccccc1C#Cc1ccc2c(c1)O[C@@H](CN(C)Cc1ccncc1)[C@H](C)CN([C@H](C)CO)S2(=O)=O,inactive
14,C[C@H](CO)N1C[C@H](C)[C@H](CN(C)CC2CC2)Oc2c(NS(=O)(=O)c3cccs3)cccc2C1=O,inactive
15,C[C@@H]1CN([C@H](C)CO)C(=O)c2cc(NS(=O)(=O)c3ccc(F)cc3)ccc2O[C@H]1CN(C)S(=O)(=O)c1cn(C)cn1,active
16,C[C@@H]1CN([C@@H](C)CO)C(=O)c2cc(NS(=O)(=O)c3ccccc3)ccc2O[C@@H](C)CCCCO[C@H]1CN(C)Cc1ccccc1,inactive
17,CCN(CC)CCNc1ccc(CO)c2sc3ccccc3c(=O)c12,active
18,Cc1noc(C)c1NC(=O)N(C)C[C@@H]1OCCCC[C@@H](C)Oc2ccc(NC(=O)c3ccccc3)cc2C(=O)N([C@H](C)CO)C[C@H]1C,inactive

row,Compound,cytotoxicity call
1,C[C@@H]1CN([C@@H](C)CO)C(=O)Cc2cc(NC(=O)Nc3ccc(C(F)(F)F)cc3)ccc2O[C@@H]1CN(C)S(=O)(=O)c1ccc(Cl)cc1,active
2,C[C@H](CO)N1C[C@H](C)[C@H](CN(C)C(=O)Nc2cccc3ccccc23)Oc2ncc(/C=C/c3ccccc3)cc2C1=O,inactive
3,C[C@@H]1CCCCO[C@H](CN(C)C(=O)Nc2cccc3ccccc23)[C@H](C)CN([C@@H](C)CO)C(=O)c2cc(NC(=O)C3CCCCC3)ccc2O1,inactive
4,C[C@H](CO)N1C[C@H](C)[C@@H](CN(C)Cc2cccc(C(F)(F)F)c2)OCc2ccccc2-c2ccccc2C1=O,inactive
5,CCS(=O)(=O)N1C[C@]2(C1)CN([C@@H](CO)c1c2c2ccc(cc2n1C)OC)C(=O)c1ccc(cc1)F,inactive
6,C[C@H]1CN([C@@H](C)CO)C(=O)Cc2cc(NS(=O)(=O)c3cccs3)ccc2O[C@H]1CN(C)S(C)(=O)=O,inactive
7,C[C@@H]1CN([C@H](C)CO)C(=O)c2cccc(NC(=O)c3cnccn3)c2O[C@H]1CN(C)CC1CCCCC1,inactive
8,C[C@@H]1CCCCO[C@@H](CN(C)S(=O)(=O)c2cn(C)cn2)[C@H](C)CN([C@@H](C)CO)C(=O)c2cc(N(C)C)ccc2O1,inactive
9,C[C@@H]1CN([C@H](C)CO)C(=O)c2cc(NC(=O)Cc3ccccc3)ccc2O[C@@H]1CN(C)Cc1ccc(C(=O)Nc2ccccc2N)cc1,inactive
10,C[C@H](CO)N1C[C@H](C)[C@@H](CN(C)S(=O)(=O)c2cn(C)cn2)Oc2ccc(NC(=O)CCC(F)(F)F)cc2C1=O,inactive
11,COc1cccc(S(=O)(=O)Nc2ccc3c(c2)[C@@H]2C[C@@H](CC(=O)NCc4ccccc4F)O[C@H](CO)[C@@H]2O3)c1,inactive
12,C[C@H](CO)N1C[C@H](C)[C@@H](CN(C)C(=O)Nc2ccc3c(c2)OCO3)Oc2ccc(NC(=O)Nc3cccc4ccccc34)cc2CC1=O,inactive
13,C[C@@H]1CN([C@H](C)CO)C(=O)c2cc(NS(=O)(=O)c3ccc(F)cc3)ccc2O[C@@H](C)CCCCO[C@H]1CN(C)C(=O)Nc1ccc(F)cc1,inactive
14,C[C@H]1CN([C@@H](C)CO)C(=O)Cc2cc(NC(=O)Cn3cnnn3)ccc2O[C@H]1CN(C)Cc1ccc(-c2ccccc2)cc1,inactive
15,CO[C@H]1CN(C)C(=O)c2ccc(NC(=O)Nc3ccc(Cl)cc3)cc2OC[C@@H](C)N(C(=O)Nc2c(C)noc2C)C[C@@H]1C,inactive
16,Cc1ccc(S(=O)(=O)Nc2ccc3c(c2)C(=O)N([C@@H](C)CO)C[C@H](C)[C@@H](CN(C)Cc2ccc4c(c2)OCO4)OCCCC[C@H](C)O3)cc1,inactive
17,CCOC(=O)C(C#N)C1=NCCC1 (centres undefined),inactive
18,CC(C)(C)OC(=O)CC[C@]12N=C(c3ccc(OCCCO)cc3)O[C@H]1c1ccccc1N(Cc1ccccc1)C2=O,inactive

# — the antibiotic and cytotoxicity screens of Wong et al. (2023)
